# Experimental data reported in PubChem BioAssay (EPA / NIEHS).
# “And” between values parts separate entries of the source, which are not always exact repeats. Identical values can stand only once. A structure can be active in one record and inactive in another. The source made the active and inactive calls. Rule for the calls: active = hit-call score of the fitted dose curve at least 0.9, where 1 is the maximum; inactive = score below 0.9.
# Read-out: Pselectin, SELP (gene 6403)
# Assay: BSK_4H_Pselectin: BioMAP Diversity Plus: 4H Assay for Pselectin Biomarker Activity (AID 2283026)
# Conditions: primary human endothelial cells (HUVEC); actives raise or lower the signal
# Protocol: BSK_4H is a cell-based, multiplexed-readout assay that uses umbilical vein endothelium, a human vascular primary cell, with measurements taken at 24 hours after chemical dosing in a 96-well plate.BSK_4H_Pselectin is an assay component measured in the BSK_4H assay. It measures P-Selectin antibody related to regulation of gene expression using ELISA technology.Data from the assay component BSK_4H_Pselectin was analyzed into 1 assay endpoint. This assay endpoint, BSK_4H_Pselectin, was analyzed with bidirectional fitting relative to DMSO as the negative control and baseline of activity. Using a type of binding reporter, gain or loss-of-signal activity can be used to understand changes in the signaling as they relate to the gene SELP. Furthermore, this assay endpoint can be referred to as a primary readout, because this assay has produced multiple assay endpoints where this one serves a signaling function. To generalize the intended target to other relatable targets, this assay endpoint is annotated to the cell adhesion molecules intended target family, where the subfamily is selectins.
# The levels of cell surface (or secreted, indicated by the prefix "s") biomarker endpoints were measured by ELISA. Overt cytotoxicity to cells in confluent adherent cultures (all systems other than the BT system) was assessed by measuring total protein levels using sulforhodamine B (SRB) staining in parallel cultures at the time of biomarker measurements, indicated as SRB endpoints. For proliferation assays for adherent cell types, individual cell types are cultured at sub-confluence and relative cell numbers quantified by SRB staining at time points optimized for each system (48 h: 3C and CASM3C systems; 72 h: BT and HDF3CGF systems; 96 h: SAg system). SRB was performed by staining cells with 0.1% SRB after fixation with 10% TCA and reading wells at 560 nm.Viability and proliferation of PBMC (T cells) was quantified by Alamar Blue reduction for the SAg and BT systems. For PBMC viability (referred to as PBMC Cytotoxicity within the assay endpoint names), cells were plated (75,000/well in a 96-well plate) and then chemical samples added for 1 h before addition of activators, SEB and TSST-1 (20 ng/mL final concentration each). Cells were incubated for 90 h. Then, Alamar Blue (20 uL/well) (Invitrogen, Cat DAL1100) was added for 6 h, and the plates were read with a fluorescence microplate reader at 546/580 nm (excitation/emission). For PBMC proliferation, cells were plated and activated as above but incubated for only 16 h prior to addition of Alamar Blue. Plates were read after 6 h.
SMILES,AC50,outcome
O=C(c1ccc(OCCN2CCCCC2)cc1)c1c(-c2ccc(O)cc2)sc2cc(O)ccc12,25.2 µM (active),
CC(C)(C)c1cccc(O)c1,,inactive
CCCO[Si](OCCC)(OCCC)OCCC,,inactive
COc1ccccc1NC(=O)CC(C)=O,,inactive
O=C(O)C(F)(F)C(F)(F)C(F)(F)C(F)(F)C(F)(F)C(F)(F)C(F)(F)C(F)F,19.5 µM (active),inactive
CCn1cc(C(=O)O)c(=O)c2ccc(C)nc21,,inactive
c1ccc(OCCOc2ccccc2)cc1,,inactive
CC(C)(CO)CO,5.64 µM (active),inactive
C=CC(=O)OCC(CO)(COC(=O)C=C)COC(=O)C=C,0.341 µM (active),
CC(=O)OC(C)(C)C1CC=C(C)CC1 (stereo not given),31.2 µM (active),
CC1(C)[C@H](C=C(Cl)Cl)[C@H]1C(=O)OCc1cccc(Oc2ccccc2)c1,,inactive
CCCCN(CCO)CCO,,inactive
COC(=O)c1ccc(C(=O)OC)cc1,,inactive
CCCCCCCCCCCCS,20 µM (active),
O=C1OC2(c3ccc(O)cc3Oc3cc(O)ccc32)c2ccccc21,,inactive
CC(=O)CCC=C(C)CCC=C(C)C,,inactive
O=C(O)C(F)(F)OC(F)(F)C(F)(F)OC(F)(F)C(F)(F)C(F)(F)C(F)(F)F,,inactive
CC/C(=C(\c1ccccc1)c1ccc(OCCN(C)C)cc1)c1ccccc1,7.7 µM (active) and 8.24 µM (active),
NC(=O)c1c(Cl)cccc1Cl,,inactive

SMILES,AC50,outcome
CC(C)Cc1ccc(C(C)C(=O)O)cc1 (stereo not given),,inactive
OCC(F)(OC(F)(F)C(F)(OC(F)(F)C(F)(F)C(F)(F)F)C(F)(F)F)C(F)(F)F (stereo not given),4.38 µM (active),inactive
c1ccc(Sc2ccccc2)cc1,29.6 µM (active),
CC(=O)c1ccc(C)cc1,,inactive
CC1=CC(C)C(C=O)C(C)C1 (stereo not given) (tested in a mixture with another compound),,inactive
C[C@]12CC[C@@H]3c4ccc(O)cc4CC[C@H]3[C@@H]1CC[C@@H]2O,,inactive
CCCCCCCCCC(=O)OCC,30.9 µM (active),
CC(=O)OCC=C(C)CCC=C(C)CCC=C(C)C,,inactive
CCC(=O)OCC=Cc1ccccc1,,inactive
O=S1(=O)CC(Cl)(Cl)C(Cl)(Cl)C1,0.194 µM (active),
C#C[C@]1(O)CC[C@H]2[C@@H]3CCc4cc(O)ccc4[C@H]3CC[C@@]21C,,inactive
c1ccc2c(c1)-c1ccc3ccc4cccc5cc-2c1c3c45,,inactive
C=C1CC/C=C(\C)CC[C@@H]2[C@@H]1CC2(C)C,29.1 µM (active),
C=C(C)C(=O)OCCC(F)(F)C(F)(F)C(F)(F)C(F)(F)C(F)(F)C(F)(F)C(F)(F)C(F)(F)F,,inactive
Nc1ccc(N)c([N+](=O)[O-])c1,,inactive
C=C(F)C(=O)OC(C(F)(F)F)C(F)(F)F,,inactive
C=C(C)C(N)=O,,inactive
CCCCOCCOCCO,,inactive
